Screens as filed in PubChem BioAssay.
An excerpt weighted towards active compounds, which were near 1.4% of everything screened.
SARS 3CLpro inh – SARS-CoV 3CLpro protease inhibition | recombinant SARS-CoV 3CLpro, quenched FRET peptide cleavage | inhibition, % at 6 µM | hit rate 0.14% among 290,000; in the data active means inhibition above about 12%
MazF activator – activators of E. coli MazEF toxin-antitoxin RNase. P0AE70. FAM/BHQ RNA-DNA oligo cleavage fluorescence, 5 h. hit rate 0.32% among 350,000. activation, % at 20 µM; in the data active means activation above about 50%
Target sequence (P0AE70 whole entry, looked up): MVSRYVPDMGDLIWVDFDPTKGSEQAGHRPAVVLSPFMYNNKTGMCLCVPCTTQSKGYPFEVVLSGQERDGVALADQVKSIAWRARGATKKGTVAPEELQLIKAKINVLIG
DUSP3 inh – blocks human VHR1 dual specificity phosphatase | inhibition, % at 13.3 µM | hit rate 0.52% among 290,000 | P51452 | recombinant VHR phosphatase, pNPP absorbance; in the data active means inhibition above about 50%
Target sequence (P51452 whole entry, looked up): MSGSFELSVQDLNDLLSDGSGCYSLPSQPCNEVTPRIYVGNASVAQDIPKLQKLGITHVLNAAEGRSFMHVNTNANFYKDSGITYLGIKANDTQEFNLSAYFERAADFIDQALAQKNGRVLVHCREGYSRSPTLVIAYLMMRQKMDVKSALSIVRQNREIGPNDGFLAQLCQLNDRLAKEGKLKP
BJeLR viability – kills HRASV12-expressing BJeLR cells | BJeLR (HRASV12) viability, CellTiter-Glo ATP luminescence, 48 h | inhibition, % (test concentration not listed) | hit rate 0.17% among 300,000; in the data active means inhibition above about 50%
CCHF vOTU inh-1 – blocks the CCHF virus ovarian tumor domain protease | hit rate 0.55% among 370,000 | CCHFV vOTU protease, Pep-AMC fluorescence | AID 651958 | inhibition, % at 11.5 µM; further: 0% = vehicle wells with enzyme and 100% = no enzyme wells
CCHF vOTU inh-2 – CCHFV vOTU protease inhibition, confirmation. shares compounds with CCHF vOTU inh-1. Recombinant CCHFV vOTU, Pep-AMC fluorescence. inhibition, % at 11.5 µM. hit rate 17% among 1,900
* marks the source's active call; other numbers are inactive results; . = not tested or not shown. Unless noted, no stated cut-off is given here; in the data, active means inhibition above about 30%; inactive means the rest.

SMILES | SARS 3CLpro inh | MazF activator | DUSP3 inh | BJeLR viability | CCHF vOTU inh-1 | CCHF vOTU inh-2
CCOCCOc1cc(NCc2ccccc2)c2ncn(C(C)C)c2c1 | . | -3 | . | . | 30* | 4
C=CCC[C@@H](Cc1ccc(F)cc1)C(=O)OC[C@H](C)NC(=O)[C@@H](CC=C)CC(=O)N(CCO)Cc1ccccc1 | . | 0 | . | . | 32* | 5
O=C1OC(c2cccs2)=N/C1=C\c1ccc(-c2ccccc2Cl)o1 | -7 | 6 | -18 | 2 | 32* | 0
COc1cccc(C(c2c(C)[nH]n(-c3ccccc3)c2=O)c2c(C)[nH]n(-c3ccccc3)c2=O)c1O | . | 11 | . | 0 | 99* | -4
O=C(COC(=O)c1ncc(Cl)c(Cl)c1Cl)NC1CCCCCC1 | . | 8 | . | 4 | 41* | 8
Cc1ccc(S(=O)(=O)N2CCCC(C(=O)NCc3ccco3)C2)cc1 (stereo not drawn) | . | . | . | . | 19 | .
Cc1ccc(N2C(=O)SC(Cc3ccccc3)C2=O)cc1 (stereo not drawn) | 3 | 6 | 8 | 22 | 6 | .
CC(=O)c1cn(Cc2ccc(C#N)cc2)c2ccccc12 | 0 | -9 | 22 | -3 | -14 | .
C[C@H]1C=CC(=O)O[C@H]1c1ccccc1 | . | 2 | . | 5 | 5 | .
Cc1ccc(C=Nc2ccc(N(C)C)cc2)o1 | 4 | -2 | 8 | -6 | 33* | -4
Cc1ccc(-n2c(SCC(=O)Nc3cccc4ccccc34)nnc2-c2cccs2)cc1 | . | . | . | . | 4 | .
COc1cccc(OCc2cc(C(=O)N(C)C3CCOCC3)no2)c1 | -8 | -3 | -7 | -7 | 30* | -10
CCc1ccc(OCC(=O)Nc2ccc(S(=O)(=O)Nc3cc(C)on3)cc2)c(Br)c1 | 11 | -6 | -29 | -7 | 44* | 2
O=C1C(SCCO)=C(SCCO)C(=O)c2ccccc21 | . | -10 | . | . | 114* | 107*
C/C(=C\C(=O)c1cccnc1)Nc1ccc(O)cc1 | 1 | -4 | 30 | -2 | 95* | -1
O=C(N/N=C1\C/C(=N\NC(=O)c2ccncc2)c2ccccc21)c1ccncc1 | -2 | 8 | 6 | -11 | 93* | 83*
Cc1c(NC(=O)/C(C#N)=C/c2ccc(-c3ccc(Cl)c(Cl)c3)o2)c(=O)n(-c2ccccc2)n1C | -4 | -4 | 14 | -12 | -5 | .
Cc1cccc(Cn2cc(COC(=O)N3CCOCC3)nn2)c1 | . | . | . | . | -5 | .
Cc1cccnc1NC(=O)C1CCCN(S(=O)(=O)c2ccc3c(c2)oc(=O)n3C)C1 (stereo not drawn) | -5 | 4 | 19 | 3 | -6 | .
Cc1ccc(S(=O)(=O)N2[C@@H](c3ccc(Cl)cc3)C(C(=O)O)=C[C@H]2CC2CCCC2)cc1 | . | -5 | . | . | 31* | 20
Cc1[nH]n(-c2ccccc2)c(=O)c1C(c1ccc(O)c([N+](=O)[O-])c1)c1c(C)[nH]n(-c2ccccc2)c1=O | 6 | 4 | . | 1 | 70* | -8
COC(=O)Cc1ccc(N(Cc2ccccc2F)S(=O)(=O)c2ccc(Cl)cc2)cc1 | -4 | -16 | -14 | -11 | 32* | 2
C=CC[C@@H](CC(=O)N(CCO)Cc1ccccc1)C(=O)N[C@H](COC(=O)[C@@H](CC=C)Cc1ccc(F)cc1)Cc1c[nH]c2ccccc12 | . | -15 | . | . | 14 | .
CCS(=O)(=O)Nc1ccc2c(c1)C(=O)N(C)[C@@H]1CC[C@H](CC(=O)OC)O[C@H]1CO2 | . | . | . | . | 5 | .
O=C(CSc1nnc(-c2ccccc2F)n1Cc1ccco1)Nc1ccccc1-c1ccccc1 | . | . | . | . | 3 | .
SMILES | SARS 3CLpro inh | MazF activator | DUSP3 inh | BJeLR viability | CCHF vOTU inh-1 | CCHF vOTU inh-2
FC(F)(F)C1=Nc2cccc3cccc(c23)N1 | . | -2 | . | . | 41* | 17
CCCCCNC(=O)C(c1ccc(C(F)(F)F)cc1)n1c(=O)c(-c2ccco2)nc2ccccc21 (stereo not drawn) | . | . | . | . | 31* | -20
COc1ccc(-n2c3nc4ccccc4nc3c3c(=N)oc(C)nc32)cc1 | 1 | 4 | 2 | -4 | 69* | 36*
O=C(O)c1ccccc1C=NNc1ccc([N+](=O)[O-])cn1 | . | 7 | . | . | 12 | .
CCc1ccc(S(=O)(=O)Nc2cc(SCC(=O)O)c(O)c3ccccc23)cc1 | 5 | -22 | 33 | -1 | 114* | 101*
CC(C)(C)N(Cc1nc(-c2ccccc2)no1)C(=O)c1ccc2c(c1)OCO2 | 4 | 5 | 30 | -8 | 30* | -9
Cc1cccc(C)c1NC(=O)C(c1ccc(-c2ccccc2)cc1)n1c(=O)c(-c2ccco2)nc2ccccc21 (stereo not drawn) | . | . | . | . | 33* | -2
C=CCC[C@@H](CCCCC)OC(=O)/C=C/[C@H](O)[C@@H](O)C[C@H](O)CC=C | . | . | . | . | 34* | 18
O=C(Cn1nc(-c2ccccc2)ccc1=O)NCCc1ccc(F)cc1 | . | . | . | . | 2 | .
CCc1ccc(S(=O)(=O)Nc2ccc(O)c3ccccc23)cc1 | -3 | -14 | . | -4 | 62* | -16
CC(=O)Nc1nc2ncccn2c1-c1ccccc1 | . | . | . | . | -37 | .
COc1ccccc1-c1nnc2n1N=C(c1ccc3c(c1)OCO3)CS2 | . | . | . | . | 13 | .
Cc1ccc(S(=O)(=O)N2[C@@H](c3ccc(C(C)(C)C)cc3)C(C(=O)O)=CC[C@H]2c2ccc(Cl)cc2)cc1 | . | -7 | . | . | 42* | 13
Cc1ccc(NS(=O)(=O)c2cccc3cccnc23)c(Cl)c1 | 2 | 5 | 13 | -7 | 37* | -4
S=C(NCC1CCCCC1)OC1CCC12CCC(c1ccccc1)CC2 (stereo not drawn) | . | . | . | . | 10 | .
COc1cccc(NCc2cc(=O)oc3cc(-c4ccccc4)c(O)cc23)c1 | -1 | 7 | 22 | -4 | -3 | .
COc1cccc(CNC(=O)C2CCCN(c3ncccn3)C2)c1OC (stereo not drawn) | . | . | . | . | -7 | .
FC(F)(F)Oc1ccc(NC2=NCCCS2)cc1 | -2 | 8 | -11 | -3 | 44* | -9
CN[C@H]1C[C@H]2c3[nH]c4cccc(-c5ccccc5)c4c3CCN2C[C@H]1[C@H](C)O | . | . | . | . | -11 | .
Cc1cc(C(=O)O)ccc1-n1c(C)cc(/C=C(/C#N)C(=O)Nc2ccccc2)c1C | 1 | 1 | -10 | -5 | 33* | -7
O=c1c2c(n3nnnc3n1Cc1ccc(Cl)cc1)-c1ccccc1CC21CCCC1 | . | . | . | . | 0 | .
Cc1cc(C)cc(C(=O)OCCCN(C)C2CN(Cc3cn(Cc4cccc(F)c4)nn3)S(=O)(=O)C2)c1 (stereo not drawn) | . | . | . | . | 18 | .
O=c1cc(-c2ccccc2)[nH]n1-c1ccccc1 | . | 5 | . | . | 25 | .
CC1=NN(c2cccc(Cl)c2)C(=O)C1 | 4 | -4 | 3 | -2 | 44* | 2
CCCCn1nnnc1C1c2ccccc2OCC(=O)N1Cc1ccc2c(c1)OCO2 (stereo not drawn) | . | . | . | . | -1 | .
